Data as given in ChEMBL document CHEMBL3988442, “University of Dundee, Small-Polar-MMV Screening Library” (2021).
The whole screen tested about 38,000 compounds, of which about 1,200 (3.2%) showed an effect of 50% or more. The median lay at about -58%. For the sample, strong results were picked, then their nearest neighbours and some compounds at random.

test system: Plasmodium falciparum; test: Calibr Malaria Delayed Death Assay SOP; type: functional, organism-based; parameters: scale not given: in the data most compounds retested in dose-response had high values; settings: concentration 4.99e-06 (unit not given; other assays of the set use mol/L)

Row | Structure (SMILES) | Percent Effect [%]
1 | Cc1cc(C2CCCN2C(=O)Nc2cn[nH]c2)on1 (configuration not stated) | -46.01
2 | Cc1ccc(N2CCCC(c3[nH]ncc3-c3ccccc3)C2)nn1 (configuration not stated) | 25.38
3 | Cc1cc2nc(SCC(=O)N3CCOCC3)n(CC(C)C)c(=O)c2[nH]1 | -82.87
4 | O=C(O)C(F)(F)F.c1cnc(N2CC[C@@H](OCC3CC3)[C@@H]2Cc2cccnc2)nc1 | -48.06
5 | COc1cccc(CNc2cc(C)nc(-c3ccncc3)n2)c1O | -16.17
6 | Cc1cc(C)nc(Nc2cccc(C3CCCN(CCO)C3)n2)n1 (configuration not stated) | 10.75
7 | CCCn1ncc(-c2ccnc(N[C@@H]3C[C@@H]4CC[C@H]3C4)n2)c1C | -33.21
8 | CN(CC1(O)CCCN(Cc2cccc(F)c2F)C1=O)C1CCCCC1 (configuration not stated) | 63.45
9 | CCOC(=O)N1CCN(c2nc(CCN)nc3sc(C)c(C)c23)CC1 | 65.93
10 | Cc1c(C(=O)N2CCOCC2)n(C)c2ccc(Cl)cc12.Cl | -79.72
11 | O=C(NCc1ncc[nH]1)c1c(F)cccc1I | -135.9
12 | Cn1cc(CNC2CCCOc3c(Cl)cccc32)cn1 (configuration not stated) | 17.16
13 | O=C(O)C(F)(F)F.O=C(O)C(F)(F)F.O=C(O)C(F)(F)F.c1cnn(C[C@@H]2C[C@@H]3CN(CC4CC4)CC[C@@H]3N2c2nccs2)c1 | 89.5
14 | Cc1nccn1-c1ccc(=O)n(CCNC(=O)c2ccccn2)n1 | -133.3
15 | C=Cc1ccc(CN2C(=O)C3(CCNCC3)Nc3ccccc32)cc1 | 87.33
16 | Cn1cnc2c1C(COCC1CC1)CN(c1ncccn1)C2.O=C(O)C(F)(F)F.O=C(O)C(F)(F)F (configuration not stated) | -186
17 | CCn1ccnc1CN1CCCC(CO)(CCCc2ccccc2)C1 (configuration not stated) | 5.561
18 | CS(=O)(=O)NC1CC2(CCN(CC3CC3)CC2)Oc2ccccc21.O=C(O)C(F)(F)F (configuration not stated) | -15.02
19 | Cc1ccc(-c2cc(C(=O)NCCCc3csc(N)n3)[nH]n2)o1 | 18.73
20 | O=C(COCCOc1ccccc1)NC1CCN(c2ncccn2)CC1 | -10.36
21 | CC(C)[C@H](N)C(=O)N1CCSc2ccccc2C1.Cl | 73.25
22 | Fc1ccc(Sc2ccccc2CNC2=NCCN2)cc1.I | 79.96
23 | CCOc1ccc(C(=O)n2cccn2)cc1 | -77.79
24 | CC(=O)c1c(O)n(C)c2ccc(F)cc12 | -135.9
25 | COc1cccc(CN2CC[C@H]3[C@@H](C2)[C@H](c2ccsc2)CN3C(C)=O)c1 | 52.59
26 | CCc1nc(CN2CCCN(C(=O)CCOC(C)C)CC2)cs1 | -60.5

Row | Structure (SMILES) | Percent Effect [%]
27 | COc1cccc(OC2CN(C(=O)c3c(C)noc3C)C2)c1 | -22.85
28 | CCN(C)Cc1cccc(CNC(=O)NCCc2ccccn2)c1 | -13.41
29 | Cc1cc(C)cc(N2CCN(C(=O)C3CN(C)C(=O)N3)CC2=O)c1 (configuration not stated) | -59
30 | CC1CCN(CCNC(=O)c2ccn(-c3ccc(F)cc3)n2)CC1 | 59.32
31 | O=C(c1csc(C2CC2)n1)N1CCCCC1Cn1cccn1 (configuration not stated) | -84.46
32 | CCC(C)NC(=O)Cn1ncc2c1c(C)nn2CC (configuration not stated) | -14.73
33 | COc1ccc(C(C)=O)cc1CN1CCn2cccc2C1C (configuration not stated) | -51.16
34 | Cc1cccc(CNC2CCCc3c2cnn3Cc2ccccc2)c1.Cl (configuration not stated) | 64.5
35 | O=c1c(NCc2ccco2)c(NCC(O)CN2CCOCC2)c1=O (configuration not stated) | -219.4
36 | C=C(C)COc1cccc(CNCCc2c[nH]cn2)c1 | 26.04
37 | c1ccc(CC2(CNCc3ncc[nH]3)CCC2)cc1 | 42.05
38 | O=C(NCc1cccs1)[C@H]1CC[C@@H]2[C@@H](CCN2Cc2ccoc2)O1.O=C(O)C(F)(F)F | 4.133
39 | Cc1cc(C)nc(N2CCC(c3cncc(-n4ccnc4)n3)CC2)n1 | -62.28
40 | O=S(=O)(c1cc2ccccc2o1)N1CCCC1 | -30.68
41 | CN1C(Cn2cccn2)C[C@@H]2CN(Cc3ccccn3)CC[C@@H]21.O=C(O)C(F)(F)F.O=C(O)C(F)(F)F.O=C(O)C(F)(F)F.O=C(O)C(F)(F)F (some centres not stated) | 41.52
42 | COC(=O)NCC(=O)NCC(C)(C)c1cccc(Br)c1 | 84.11
43 | CNc1cc(C)nc(-c2cc(NC3CCNCC3)nc3[nH]ccc23)n1 | -52.32
44 | Cc1ccc(C(=O)N2CCCC3(C2)C(=O)N(C)c2ccccc23)c(=O)[nH]1 (configuration not stated) | -167.7
45 | CCN1CCC(Cn2ccc3c(OC)c(OC)ccc3c2=O)C1 (configuration not stated) | 20.65
46 | Cc1occc1C(=O)N1CCOCC2(CCN(C3CCOCC3)C2)C1.O=C(O)C(F)(F)F (configuration not stated) | -32.59
47 | CCCn1cc(S(=O)(=O)N[C@H]2CN(CC(N)=O)C[C@@H]2C2CC2)cn1 | -97.89
48 | CO[C@@H]1CCN(Cc2ccoc2)[C@H]1Cc1ccccc1.O=C(O)C(F)(F)F | 59.96
49 | CNc1c(NCc2ccco2)c(=O)c1=O | -69.06
50 | COCCN1CCCC1c1cccc2c1OCCO2 (configuration not stated) | -6.29
51 | CS(=O)(=O)NC(=O)c1ccn(-c2ccc(Cl)c(Cl)c2)n1 | -100.9
52 | c1ccc(C2CN(C3CC3)CC3(CCN(Cc4cscn4)CC3)C2)cc1 (configuration not stated) | 80.59

Row | Structure (SMILES) | Percent Effect [%]
53 | CC1CCCCN1c1nc2c(c(=O)[nH]1)CCN(Cc1ccccc1F)C2 (configuration not stated) | 13.92
54 | O=C(O)C(F)(F)F.c1cncc(N2CCCC3(CCN(CC4CCCO4)CC3)C2)c1 (configuration not stated) | 46.34
55 | N#Cc1cc(Br)ccc1NC1CCN(CC(N)=O)CC1 | 19.71
56 | Nc1nccc(N2CCC(c3cc(Cc4ccccc4)n[nH]3)CC2)n1 | 35.49
57 | COc1ccc(CN2C[C@@H]3COC[C@@H](CC(=O)N4CCCC4)[C@@H]3C2)cc1.O=C(O)C(F)(F)F | -28.59
58 | O=C1CC(CNc2cncc(Br)c2)c2ccccc2N1 (configuration not stated) | 9.989
59 | Cc1nnc2n1CCN(CCCS(=O)(=O)c1ccccc1)C2 | -71.81
60 | Cn1c(CN2CCOCC2)cc(=O)c(O)c1CN1CCCC1 | -211.8
61 | CN(C)C(=O)N1C[C@@H]2CC[C@H](C1)N(C/C=C/c1ccc(F)cc1)C2 | 56.59
62 | COc1cccn(CC(=O)N2CCC3(CCNCC3)C2)c1=O | -26.75
63 | CCOCC1CN(C(=O)N2CCCC2)Cc2cnn(CC)c21 (configuration not stated) | -92.45
64 | COC(C)(CNS(=O)(=O)c1cn(C)cn1)c1ccccc1F (configuration not stated) | -43.86
65 | c1ccc(-c2noc(CCCN3CCCC3Cn3cccn3)n2)cc1 (configuration not stated) | 29.02
66 | CC1CCN(CCCNS(=O)(=O)c2cccc(F)c2)CC1.Cl | 53.06
67 | O=C(COCC1CC1)Nc1ncccc1I | -99.18
68 | Cc1cnn(C2CN(CC(O)c3ccc(F)cc3)C2)c1 (configuration not stated) | 56.46
69 | COCC(O)CN(C)c1ccnc2cc(Br)ccc12 (configuration not stated) | 94.48
70 | O=C(c1ccc(F)c(Br)c1)N1CCCN2CCCC2C1 (configuration not stated) | 22.61
71 | CCN1C[C@H]2[C@@H](C1)N(S(=O)(=O)c1ccccc1F)CC[C@H]2OC.O=C(O)C(F)(F)F | 45.85
72 | CN(CCCOc1ccccc1Cl)C(=O)CN1CCCCCC1=O | -111.3
73 | CNC(=O)c1cc2c(nc1NCC1CC1)CCN(c1ncccn1)CC2 | -64.19
74 | CN(C[C@H]1CN2CC[C@H]1C[C@@H]2CNC(=O)c1ccco1)c1ccccc1 | 70.91
75 | COCCCNC(=O)c1ccn(-c2ccc3ccccn23)n1 | -7.182
76 | CN(C)C(=O)CC1CC2(CCN(Cc3cccs3)CC2)c2ccccc21.O=C(O)C(F)(F)F (configuration not stated) | 22.44
77 | O=S(=O)(NCC1CCN(CCN2CCOCC2)C1)c1ccccc1F (configuration not stated) | -18.99
78 | O=C(Cn1ccc2sccc2c1=O)NC1CCCCC1 | -23.53

Row | Structure (SMILES) | Percent Effect [%]
79 | Cc1nc(N2CCCC2)ncc1C(=O)Nc1ccc(Br)cc1 | -75.85
80 | CC/N=c1\nc(NCC)nc2n1C(O)(Nc1ccc(C)cc1C)CS2 (configuration not stated) | -60.63
81 | O=C(O)C(F)(F)F.O=C(O)C(F)(F)F.O=C(O)C(F)(F)F.c1ccc(CN2C[C@@H]3COC[C@]3(COCc3ccncc3)C2)nc1 | -55.25
82 | O[C@H]1CC[C@@H](Cc2cc(-c3ccccc3)on2)O[C@@H]1CNCC1CC1 | 37.66
83 | Cc1cc(C)n(CC(=O)N(CC2CN(C)CCO2)c2nccs2)n1 (configuration not stated) | -86.12
84 | CCOC(=O)CNC(=O)N1CCc2onc(-c3ccc(Cl)cc3)c2C1 | -35.73
85 | O=C1CC(N2CCN(c3ccccc3O)CC2)C(=O)N1Cc1cccs1 (configuration not stated) | -172.2
86 | COc1cncc(-n2nc(C)c(CC(C)=O)c2C)c1 | -95.89
87 | COc1ccc(CN2C[C@@H]3OCCN(C)[C@@H]3C2)cc1.O=C(O)C(F)(F)F | -49.2
88 | O=c1oc2ccccc2n1CCCN1CCCC1c1ccc(O)cc1 (configuration not stated) | 52.75
89 | CSCc1cc(F)ccc1CNCc1cccnc1 | 1.167
90 | Cc1cc(C)c(S(=O)(=O)Nc2cccc3c2OCCO3)cc1C(=O)O | -20.88
91 | CCc1nc(CN2CCCC2C(=O)NC)cs1 (configuration not stated) | -71.78
92 | Cc1nn(C)cc1-c1cc(C(F)(F)F)nc(NC2CCN(C)CC2)n1 | -72.67
93 | Cc1ccc(C(CNCc2cccc3c2OCO3)N2CCOCC2)o1 (configuration not stated) | 65.56
94 | COC(=O)N1CCC(NC(=O)N2CCCC2c2ccsc2)CC1 (configuration not stated) | -44.77
95 | N[C@H]1CN(Cc2cnc(N3CCCC3)nc2)C[C@@H]1C1CC1 | -9.289
96 | CN1CCCC1CNC(=O)CCCOCc1ccccc1 (configuration not stated) | -50.92
97 | CN1CCC(N(Cc2ccco2)S(=O)(=O)c2ccc(Br)cc2Cl)CC1 | 73.43
98 | CC(C)CC(NC(=O)c1ccn(C)c(=O)c1)c1cccs1 (configuration not stated) | -80.8
99 | Cc1cc(C)cc(C(=O)NCCS(=O)(=O)N2CCSCC2)c1 | -110.6
100 | Fc1ccccc1CN1CCCN(c2ncnc3[nH]ccc23)CC1 | -95.46
101 | CC(C)[C@H]1CN(C2Cc3ccccc3C2)C[C@@H]1NS(=O)(=O)N(C)C | 61.34
102 | O=C(NC1CC1)C1CCCN(c2cccc(C(F)(F)F)n2)C1 (configuration not stated) | 11.64
